From the supplement of paper PMC11732987, “Enantioselective OTUD7B fragment discovery through chemoproteomics screening and high-throughput optimisation” (Communications Chemistry, 2025)

What was measured:
Experiment in all cases: log2 ratio of Biotin-Ahx-Ub-VS probe labelling (fragment/DMSO); higher = less target engagement (more negative = stronger competition), active = hit call of the paper (q ≤ 0.05, log2 ratio ≤ -1)
Settings in all cases: compound concentration: 200 uM; treatment time: 3 h
USP9X = USP9X (UniProt Q93008)
Sequence of USP9X (Q93008 whole entry, the tested form may be a part): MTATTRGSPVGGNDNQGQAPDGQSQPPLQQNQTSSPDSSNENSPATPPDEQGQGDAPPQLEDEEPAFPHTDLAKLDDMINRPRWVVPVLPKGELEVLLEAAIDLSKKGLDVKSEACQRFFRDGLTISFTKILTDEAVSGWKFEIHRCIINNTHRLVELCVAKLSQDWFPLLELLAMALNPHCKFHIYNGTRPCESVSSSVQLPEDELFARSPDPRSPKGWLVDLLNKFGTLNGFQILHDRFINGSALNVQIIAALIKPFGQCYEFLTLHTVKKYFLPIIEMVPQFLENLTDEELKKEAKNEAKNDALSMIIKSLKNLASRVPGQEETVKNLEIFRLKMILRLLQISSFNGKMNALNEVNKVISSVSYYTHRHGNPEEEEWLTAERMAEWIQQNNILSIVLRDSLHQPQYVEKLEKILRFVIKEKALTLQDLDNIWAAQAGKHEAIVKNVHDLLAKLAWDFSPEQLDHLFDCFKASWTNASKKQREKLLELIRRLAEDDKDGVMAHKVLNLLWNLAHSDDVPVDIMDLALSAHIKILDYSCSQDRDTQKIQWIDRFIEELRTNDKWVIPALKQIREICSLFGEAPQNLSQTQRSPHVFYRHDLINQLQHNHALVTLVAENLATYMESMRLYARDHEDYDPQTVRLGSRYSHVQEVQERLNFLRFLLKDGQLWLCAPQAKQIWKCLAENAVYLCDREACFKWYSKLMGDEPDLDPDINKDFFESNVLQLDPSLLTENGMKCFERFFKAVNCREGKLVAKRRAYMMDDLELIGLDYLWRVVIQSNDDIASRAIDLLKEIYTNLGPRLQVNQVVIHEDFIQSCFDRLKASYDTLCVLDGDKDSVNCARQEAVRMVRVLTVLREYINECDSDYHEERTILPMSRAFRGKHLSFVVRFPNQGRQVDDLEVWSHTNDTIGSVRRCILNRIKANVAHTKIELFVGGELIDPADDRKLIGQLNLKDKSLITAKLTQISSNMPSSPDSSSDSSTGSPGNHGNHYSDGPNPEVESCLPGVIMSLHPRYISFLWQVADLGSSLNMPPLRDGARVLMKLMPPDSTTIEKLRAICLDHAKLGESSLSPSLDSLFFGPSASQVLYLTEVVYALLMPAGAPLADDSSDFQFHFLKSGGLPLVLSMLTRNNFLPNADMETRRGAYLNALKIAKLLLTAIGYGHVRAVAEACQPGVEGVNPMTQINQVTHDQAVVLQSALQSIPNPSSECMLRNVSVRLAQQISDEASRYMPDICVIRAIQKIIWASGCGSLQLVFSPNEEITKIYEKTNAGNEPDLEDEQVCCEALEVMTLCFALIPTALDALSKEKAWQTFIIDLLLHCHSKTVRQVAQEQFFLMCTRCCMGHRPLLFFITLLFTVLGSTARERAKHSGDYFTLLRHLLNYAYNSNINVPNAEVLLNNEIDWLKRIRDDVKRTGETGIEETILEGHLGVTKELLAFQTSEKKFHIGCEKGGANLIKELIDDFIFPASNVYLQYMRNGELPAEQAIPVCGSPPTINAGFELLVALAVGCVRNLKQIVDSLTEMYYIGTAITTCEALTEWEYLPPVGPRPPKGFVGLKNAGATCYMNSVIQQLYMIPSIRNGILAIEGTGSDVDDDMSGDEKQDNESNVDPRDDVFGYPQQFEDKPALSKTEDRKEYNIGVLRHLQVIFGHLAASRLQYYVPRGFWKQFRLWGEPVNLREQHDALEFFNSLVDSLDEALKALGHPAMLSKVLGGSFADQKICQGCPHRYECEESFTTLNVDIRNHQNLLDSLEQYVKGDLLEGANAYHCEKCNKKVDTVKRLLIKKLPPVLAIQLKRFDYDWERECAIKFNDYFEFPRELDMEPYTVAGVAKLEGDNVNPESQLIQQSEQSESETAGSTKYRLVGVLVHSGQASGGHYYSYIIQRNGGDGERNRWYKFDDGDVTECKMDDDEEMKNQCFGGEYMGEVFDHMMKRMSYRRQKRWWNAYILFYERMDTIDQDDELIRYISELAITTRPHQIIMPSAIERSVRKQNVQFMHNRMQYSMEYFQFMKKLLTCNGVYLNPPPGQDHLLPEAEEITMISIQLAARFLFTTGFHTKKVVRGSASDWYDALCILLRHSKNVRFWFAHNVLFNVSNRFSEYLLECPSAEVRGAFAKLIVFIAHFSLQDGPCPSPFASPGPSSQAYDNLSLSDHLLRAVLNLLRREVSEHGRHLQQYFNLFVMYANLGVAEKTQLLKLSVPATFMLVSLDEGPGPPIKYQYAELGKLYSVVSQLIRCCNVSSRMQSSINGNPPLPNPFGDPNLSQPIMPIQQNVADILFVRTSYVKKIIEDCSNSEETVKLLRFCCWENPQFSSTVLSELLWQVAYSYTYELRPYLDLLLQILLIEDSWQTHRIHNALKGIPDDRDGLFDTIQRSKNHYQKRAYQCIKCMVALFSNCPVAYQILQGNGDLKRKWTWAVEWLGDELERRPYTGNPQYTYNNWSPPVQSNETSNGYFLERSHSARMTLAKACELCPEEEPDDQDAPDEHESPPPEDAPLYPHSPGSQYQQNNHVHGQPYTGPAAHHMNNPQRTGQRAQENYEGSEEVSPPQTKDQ
How it was run: (§1)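 HEK293T lysate (495 µg per sample, in Tris/CHAPS/IGEPAL buffer with protease inhibitors) was treated in triplicate with fragment at 200 µM or with DMSO for 3 h. It was then treated with Biotin-Ahx-Ub-VS (0.5 µM final) for 1 h. Labelled DUBs were NeutrAvidin-enriched, digested with LysC and trypsin, and run by diaPASEF LC-MS/MS. Spectronaut label-free quantities were global-median-normalised. Values are average log2 ratios fragment/DMSO by unpaired t-test, using proteins with ≥2 unique peptides.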

UniProt O00487 = molecular target: UniProt O00487
How it was run: as §1

UniProt O00507 = molecular target: UniProt O00507
Sequence of UniProt O00507 (O00507 whole entry): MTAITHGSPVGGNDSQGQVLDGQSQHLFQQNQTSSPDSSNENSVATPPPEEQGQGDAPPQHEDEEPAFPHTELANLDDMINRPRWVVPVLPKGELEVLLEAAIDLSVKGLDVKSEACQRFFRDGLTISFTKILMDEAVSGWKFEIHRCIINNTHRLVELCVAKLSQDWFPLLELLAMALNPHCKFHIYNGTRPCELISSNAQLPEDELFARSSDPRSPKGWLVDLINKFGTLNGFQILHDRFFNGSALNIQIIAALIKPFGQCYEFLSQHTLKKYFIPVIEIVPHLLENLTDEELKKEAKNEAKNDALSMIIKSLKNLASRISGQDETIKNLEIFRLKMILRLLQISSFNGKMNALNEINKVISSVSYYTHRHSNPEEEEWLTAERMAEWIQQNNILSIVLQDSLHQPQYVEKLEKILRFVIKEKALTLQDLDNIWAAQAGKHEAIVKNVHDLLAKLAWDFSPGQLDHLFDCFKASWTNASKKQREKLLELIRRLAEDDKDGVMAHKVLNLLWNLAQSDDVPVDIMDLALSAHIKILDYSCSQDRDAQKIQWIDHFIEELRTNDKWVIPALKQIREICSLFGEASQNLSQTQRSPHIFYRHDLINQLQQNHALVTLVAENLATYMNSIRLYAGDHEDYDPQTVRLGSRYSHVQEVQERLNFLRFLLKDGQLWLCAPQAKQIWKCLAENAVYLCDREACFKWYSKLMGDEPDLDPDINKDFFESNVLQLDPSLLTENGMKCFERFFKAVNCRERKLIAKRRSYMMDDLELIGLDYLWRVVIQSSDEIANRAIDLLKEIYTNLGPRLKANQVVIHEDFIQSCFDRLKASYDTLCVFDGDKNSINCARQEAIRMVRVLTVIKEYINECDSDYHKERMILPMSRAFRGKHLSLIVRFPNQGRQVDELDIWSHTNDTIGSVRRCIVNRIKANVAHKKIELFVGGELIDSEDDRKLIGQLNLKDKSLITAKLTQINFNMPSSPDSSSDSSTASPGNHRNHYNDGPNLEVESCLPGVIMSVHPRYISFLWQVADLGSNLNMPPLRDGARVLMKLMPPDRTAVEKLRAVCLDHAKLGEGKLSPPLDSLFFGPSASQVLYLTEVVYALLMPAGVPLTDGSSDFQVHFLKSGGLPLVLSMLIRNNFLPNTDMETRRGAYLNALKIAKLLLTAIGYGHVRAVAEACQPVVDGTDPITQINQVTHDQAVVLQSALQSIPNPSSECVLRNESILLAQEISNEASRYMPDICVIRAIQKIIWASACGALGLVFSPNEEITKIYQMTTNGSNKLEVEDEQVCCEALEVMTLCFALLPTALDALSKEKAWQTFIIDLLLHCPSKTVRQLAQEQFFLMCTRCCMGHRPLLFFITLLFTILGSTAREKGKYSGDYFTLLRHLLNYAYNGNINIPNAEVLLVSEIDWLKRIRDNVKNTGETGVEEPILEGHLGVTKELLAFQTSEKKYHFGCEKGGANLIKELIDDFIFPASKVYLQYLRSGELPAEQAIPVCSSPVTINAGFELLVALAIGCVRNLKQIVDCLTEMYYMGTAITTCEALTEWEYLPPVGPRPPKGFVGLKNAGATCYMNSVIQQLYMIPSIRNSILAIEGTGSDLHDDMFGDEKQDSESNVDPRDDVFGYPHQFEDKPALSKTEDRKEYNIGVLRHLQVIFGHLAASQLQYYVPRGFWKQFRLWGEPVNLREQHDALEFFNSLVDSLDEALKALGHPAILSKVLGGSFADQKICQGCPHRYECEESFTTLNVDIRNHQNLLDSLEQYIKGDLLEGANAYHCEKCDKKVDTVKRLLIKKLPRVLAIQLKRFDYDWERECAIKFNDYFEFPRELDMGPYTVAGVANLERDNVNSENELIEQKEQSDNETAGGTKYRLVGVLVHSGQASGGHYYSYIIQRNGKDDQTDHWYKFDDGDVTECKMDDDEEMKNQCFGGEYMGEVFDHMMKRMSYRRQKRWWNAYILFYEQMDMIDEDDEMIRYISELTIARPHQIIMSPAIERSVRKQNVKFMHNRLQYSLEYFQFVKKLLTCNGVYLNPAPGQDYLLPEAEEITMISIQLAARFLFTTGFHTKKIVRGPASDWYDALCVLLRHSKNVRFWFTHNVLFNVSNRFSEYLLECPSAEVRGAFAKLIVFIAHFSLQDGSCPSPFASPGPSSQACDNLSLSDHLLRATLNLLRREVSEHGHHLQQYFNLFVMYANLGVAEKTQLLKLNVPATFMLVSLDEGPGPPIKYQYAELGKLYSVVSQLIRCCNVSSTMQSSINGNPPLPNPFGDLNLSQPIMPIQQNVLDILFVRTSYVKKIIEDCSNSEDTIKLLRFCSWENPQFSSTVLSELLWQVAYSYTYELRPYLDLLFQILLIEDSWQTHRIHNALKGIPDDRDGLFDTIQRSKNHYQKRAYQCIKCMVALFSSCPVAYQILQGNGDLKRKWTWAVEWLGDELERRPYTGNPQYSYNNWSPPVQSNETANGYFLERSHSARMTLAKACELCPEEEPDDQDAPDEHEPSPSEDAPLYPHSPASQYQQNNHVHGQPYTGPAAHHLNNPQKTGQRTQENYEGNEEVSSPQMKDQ
How it was run: as §1

UniProt P51784 = molecular target: UniProt P51784
How it was run: as §1

UniProt Q5T2D3 = molecular target: T1, UniProt Q5T2D3
T1 sequence (whole entry): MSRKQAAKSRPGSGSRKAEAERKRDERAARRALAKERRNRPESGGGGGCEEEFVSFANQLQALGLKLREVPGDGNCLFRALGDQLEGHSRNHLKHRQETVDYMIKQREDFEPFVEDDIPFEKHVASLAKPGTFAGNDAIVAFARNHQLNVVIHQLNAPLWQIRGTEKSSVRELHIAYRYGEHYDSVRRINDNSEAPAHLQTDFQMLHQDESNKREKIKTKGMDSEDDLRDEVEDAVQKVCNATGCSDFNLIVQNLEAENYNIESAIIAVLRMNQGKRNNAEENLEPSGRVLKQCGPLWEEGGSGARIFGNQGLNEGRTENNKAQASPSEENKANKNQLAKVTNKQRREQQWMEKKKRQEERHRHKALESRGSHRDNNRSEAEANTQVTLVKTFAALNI
How it was run: as §1

UniProt Q8TE49 = molecular target: T2, UniProt Q8TE49
T2 sequence (whole entry): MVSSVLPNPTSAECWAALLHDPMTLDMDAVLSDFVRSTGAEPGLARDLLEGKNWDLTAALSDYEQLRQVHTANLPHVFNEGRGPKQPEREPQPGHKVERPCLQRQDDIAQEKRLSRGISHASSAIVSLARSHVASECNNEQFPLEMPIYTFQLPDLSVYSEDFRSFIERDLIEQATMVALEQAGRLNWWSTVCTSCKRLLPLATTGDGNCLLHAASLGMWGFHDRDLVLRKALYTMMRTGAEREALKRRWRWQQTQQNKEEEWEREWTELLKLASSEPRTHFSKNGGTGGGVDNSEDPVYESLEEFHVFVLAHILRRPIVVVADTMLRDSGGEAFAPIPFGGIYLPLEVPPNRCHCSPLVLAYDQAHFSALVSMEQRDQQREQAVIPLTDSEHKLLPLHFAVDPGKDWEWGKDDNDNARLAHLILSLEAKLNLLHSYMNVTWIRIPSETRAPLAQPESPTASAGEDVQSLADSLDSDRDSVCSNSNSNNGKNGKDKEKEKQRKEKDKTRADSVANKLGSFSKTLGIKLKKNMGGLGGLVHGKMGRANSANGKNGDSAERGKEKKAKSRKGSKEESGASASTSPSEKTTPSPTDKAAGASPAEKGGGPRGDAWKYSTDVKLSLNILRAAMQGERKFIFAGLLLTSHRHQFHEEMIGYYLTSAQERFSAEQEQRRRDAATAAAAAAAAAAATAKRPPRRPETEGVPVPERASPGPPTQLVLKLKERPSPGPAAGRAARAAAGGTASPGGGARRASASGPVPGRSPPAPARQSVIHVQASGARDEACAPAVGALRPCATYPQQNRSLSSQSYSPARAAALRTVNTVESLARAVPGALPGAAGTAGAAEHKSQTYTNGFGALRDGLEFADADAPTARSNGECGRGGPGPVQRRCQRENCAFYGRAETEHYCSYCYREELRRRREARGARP
How it was run: as §1

UniProt Q9P2H5 = molecular target: T3, UniProt Q9P2H5
T3 sequence (whole entry): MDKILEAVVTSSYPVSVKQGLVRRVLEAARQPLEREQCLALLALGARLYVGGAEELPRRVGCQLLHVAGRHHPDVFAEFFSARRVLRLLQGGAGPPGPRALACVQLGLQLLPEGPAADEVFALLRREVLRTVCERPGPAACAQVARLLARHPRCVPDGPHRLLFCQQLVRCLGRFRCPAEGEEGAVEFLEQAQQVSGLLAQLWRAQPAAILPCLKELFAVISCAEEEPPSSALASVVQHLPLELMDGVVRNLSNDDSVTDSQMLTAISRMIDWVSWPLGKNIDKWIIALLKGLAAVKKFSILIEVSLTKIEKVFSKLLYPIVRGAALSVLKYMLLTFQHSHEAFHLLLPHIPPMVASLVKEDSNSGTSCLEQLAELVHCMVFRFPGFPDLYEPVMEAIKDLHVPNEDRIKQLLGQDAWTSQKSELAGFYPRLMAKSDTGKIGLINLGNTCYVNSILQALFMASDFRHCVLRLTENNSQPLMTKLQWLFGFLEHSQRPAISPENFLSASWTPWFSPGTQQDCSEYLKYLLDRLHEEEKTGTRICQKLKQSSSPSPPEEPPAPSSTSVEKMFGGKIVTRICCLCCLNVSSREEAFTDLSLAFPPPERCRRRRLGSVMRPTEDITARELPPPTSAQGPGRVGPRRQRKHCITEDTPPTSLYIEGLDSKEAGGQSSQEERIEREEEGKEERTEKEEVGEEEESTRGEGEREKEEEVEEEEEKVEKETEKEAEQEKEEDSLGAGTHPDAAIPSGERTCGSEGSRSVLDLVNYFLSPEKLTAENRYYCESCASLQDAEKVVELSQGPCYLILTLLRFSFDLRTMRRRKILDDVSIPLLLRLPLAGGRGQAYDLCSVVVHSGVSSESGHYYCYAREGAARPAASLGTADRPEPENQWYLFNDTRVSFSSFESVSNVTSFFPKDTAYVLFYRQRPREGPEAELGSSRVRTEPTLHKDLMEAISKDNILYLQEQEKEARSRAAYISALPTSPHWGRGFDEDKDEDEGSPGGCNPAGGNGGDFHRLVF
How it was run: as §1

UniProt Q9UGI0 = molecular target: T4, UniProt Q9UGI0
T4 sequence (whole entry): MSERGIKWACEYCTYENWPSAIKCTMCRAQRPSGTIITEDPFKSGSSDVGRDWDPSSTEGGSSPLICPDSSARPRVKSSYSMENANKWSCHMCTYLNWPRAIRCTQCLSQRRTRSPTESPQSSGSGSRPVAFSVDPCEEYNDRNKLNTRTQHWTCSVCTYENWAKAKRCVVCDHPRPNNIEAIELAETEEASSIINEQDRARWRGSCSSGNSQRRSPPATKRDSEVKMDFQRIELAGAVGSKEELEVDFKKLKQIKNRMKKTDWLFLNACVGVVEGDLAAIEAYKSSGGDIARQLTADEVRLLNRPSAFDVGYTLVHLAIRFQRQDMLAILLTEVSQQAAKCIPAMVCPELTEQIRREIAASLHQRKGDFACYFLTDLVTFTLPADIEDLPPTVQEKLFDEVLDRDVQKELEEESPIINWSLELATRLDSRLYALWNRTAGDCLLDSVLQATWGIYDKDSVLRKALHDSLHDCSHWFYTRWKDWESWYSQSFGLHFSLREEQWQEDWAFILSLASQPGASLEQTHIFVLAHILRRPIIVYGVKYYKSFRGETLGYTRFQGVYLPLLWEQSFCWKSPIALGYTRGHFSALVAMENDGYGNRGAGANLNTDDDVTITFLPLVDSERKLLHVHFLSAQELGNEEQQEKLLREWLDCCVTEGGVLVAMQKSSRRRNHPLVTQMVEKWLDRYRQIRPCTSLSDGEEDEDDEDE
How it was run: as §1

YOD1 = molecular target: T5, YOD1 (UniProt Q5VVQ6)
T5 sequence (whole entry): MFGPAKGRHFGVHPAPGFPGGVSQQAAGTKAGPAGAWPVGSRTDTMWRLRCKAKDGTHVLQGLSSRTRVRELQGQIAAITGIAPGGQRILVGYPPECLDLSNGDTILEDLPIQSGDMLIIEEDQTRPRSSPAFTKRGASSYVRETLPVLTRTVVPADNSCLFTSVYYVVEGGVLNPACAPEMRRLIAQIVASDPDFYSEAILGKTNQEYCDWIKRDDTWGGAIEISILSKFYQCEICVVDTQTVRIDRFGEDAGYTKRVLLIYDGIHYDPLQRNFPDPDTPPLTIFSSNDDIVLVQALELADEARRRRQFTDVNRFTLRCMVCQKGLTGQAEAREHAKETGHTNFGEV
How it was run: as §1

Measured: log2 ratio of Biotin-Ahx-Ub-VS probe labelling

CC1CN(c2ccc(NC(=O)CCl)cc2)CC(C)O1 (centres undefined)
inactive: USP9X -0.166 | UniProt O00487 -0.0932 | UniProt O00507 -0.0662 | UniProt P51784 0.0387 | UniProt Q5T2D3 -0.298 | UniProt Q8TE49 -0.392 | UniProt Q9P2H5 -0.0224 | UniProt Q9UGI0 -0.221 | YOD1 -0.123
